# The whole screen tested about 1,000 compounds, of which about 200 (20%) were called active. Rule as the data show it: active = inhibition above about 55%; inactive = the rest. A selection follows. Potency and affinity values are given separately.
# Target: Dual specificity protein phosphatase 3 (Homo sapiens) (UniProt P51452)
# Assay: VHR1 phosphatase inhibitors, biochemical (AID 1878)
# Conditions: recombinant VHR phosphatase, fluorogenic substrate; at 13.3 µM; active compounds read high
# Sequence of Dual specificity protein phosphatase 3 (Homo sapiens) (P51452 whole entry, looked up): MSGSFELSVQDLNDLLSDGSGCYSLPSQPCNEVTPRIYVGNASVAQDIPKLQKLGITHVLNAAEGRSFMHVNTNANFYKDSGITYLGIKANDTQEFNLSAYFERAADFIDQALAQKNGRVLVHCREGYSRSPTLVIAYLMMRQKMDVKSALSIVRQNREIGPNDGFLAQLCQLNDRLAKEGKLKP
row,SMILES,inhibition
1,Nc1nn2c(-c3ccccc3)cc(=O)[nH]c2c1N=Nc1ccc(Br)cc1,81.7% (active)
2,Nc1cc(=O)[nH]c(SCCSc2ccc(F)cc2)n1,-2.2% (inactive)
3,Cc1ccc(/C=N/N(C)C2=NS(=O)(=O)c3ccccc32)cc1,21.9% (inactive)
4,O=c1c2c3nc4ccccc4nc3n(-c3ccc4c(c3)OCCO4)c2ncn1C1CCCC1,96.5% (active)
5,Cc1nc(C(C)NC(=O)c2ccc(OC3CCN(Cc4ccccn4)CC3)cc2)c(C)s1 (configuration not stated),-8.5% (inactive)
6,NC(=O)C(c1ccc(F)cc1)c1ccc(C(=O)c2ccccc2)cc1 (configuration not stated),18.3% (inactive)
7,COc1ccc(C2CC(=O)C(C=NCCO)=C(O)C2)cc1 (configuration not stated),-0.8% (inactive)
8,O=C(O)CCN1C(=O)/C(=C2\C(=O)N(Cc3ccc(F)cc3)c3ccccc32)SC1=S,92.9% (active)
9,Cc1ccc(-c2[nH]ncc2C(=O)c2ccccc2C)c(O)c1,-9% (inactive)
10,Cc1ccc(NC(=O)NC(=O)CN2CCN(c3ccc(O)cc3)CC2)c(C)c1,-13.5% (inactive)
11,Cc1ccccc1C1NC(=O)c2ccccc2O1 (configuration not stated),-14% (inactive)
12,COc1ccccc1CN1CCCC(CN(CCN(C)C)C(=O)C2CCCC2)C1 (configuration not stated),-18.4% (inactive)
13,CC(NC(=O)COc1ccc(/C=N/NC(=O)CO)cc1)c1ccccc1 (configuration not stated),1.2% (inactive)
14,O=P(Cc1ccccc1)(c1ccccc1)c1ccccc1,6.2% (inactive)
15,Cc1cc(C)c(S(=O)(=O)Cc2ccccc2)c(Cl)n1,7.3% (inactive)
16,CCOc1ccc(N(C)C(=O)CCc2nnc3ccc(N4CCOCC4)nn23)cc1,-3.3% (inactive)
17,CCOc1ccc(S(=O)(=O)N2CCOCC2)cc1NC(=O)CSCC(=O)Nc1cccc(C)c1,-2.1% (inactive)
18,CCN(CC)CCCNC(=O)c1ccc(CS(=O)(=O)c2ccccc2OC)o1,-2.3% (inactive)
19,NC(=O)c1ccc(C(=O)N/N=C/c2cccc(Oc3ccccc3)c2)cc1,-0.5% (inactive)
20,CCOC(=O)c1ccc(NC(=O)CCS(=O)(=O)Cc2ccccc2)cc1,11.4% (inactive)
21,CCc1ccc2nc(NC(=O)c3ccc4c(=O)[nH]c(CN5CCOCC5)nc4c3)sc2c1,66.5% (active)
22,Nc1ccc(C(=O)N(CCO)CCO)cc1,4.4% (inactive)
23,COc1cc(C2Nc3ccccc3NC3=C2C(=O)CC(C)(C)C3)cc(OC)c1OC (configuration not stated),-7.9% (inactive)
24,Cc1ccc(-c2nn3c(C)nnc3s2)cc1NC(=O)c1ccc(-c2ccc(Cl)cc2Cl)o1,99.7% (active)
25,CCOCCn1c2ccccc2c2nc3ccccc3nc21,-4.2% (inactive)
26,Cc1nn(C)c(C)c1CCC(=O)N1CCCC(N2CCN(c3ccc(F)cc3)CC2)C1 (configuration not stated),-3.3% (inactive)
27,CCC(=O)N1CCc2cc(S(=O)(=O)CCC(=O)NCc3ccc(OC)cc3)ccc21,20% (inactive)

# Source: PubChem BioAssay AID1878 (Sanford-Burnham Center for Chemical Genomics, 2009)
